The list is not random: actives were taken first. Their share in the collection is about 4.2%.
TCR act: activates T cell receptor signaling; primary human leukocytes, anti-CD3, IL-2 HTRF, 48 h; Potency, µM (series often up to 9.22 µM), hits mostly activators; 330,000 tested, under 10 active; AID 504894
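Primary human leukocytes incubated 48 hr with anti-CD3 beads plus compound, without co-stimulation. Secreted IL-2 measured by HTRF (europium cryptate/d2 anti-IL-2 pair, 320 nm excitation, 665 nm emission).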
Sfp inh: inhibitors of Bacillus subtilis Sfp phosphopantetheinyl transferase | Biochemical Sfp PPTase activity, qHTS | Potency, µM, usual class: inhibitors | 310,000 compounds, 3.5% hits | AID 1490;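 note: the enzyme is Sfp with the accession as filed and its product quenches rhodamine fluorescence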
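Reaction rates are the 30-min fluorescence difference (ex 525, em 598 nm) in wells containing 15 nM Sfp, 5 uM rhodamine-CoA and 12.5 uM BHQ-2-YbbR at pH 7.6 with 10 mM MgCl2.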
ClpP mod: qHTS Assay for Activators of ClpP; ATP-dependent Clp protease proteolytic subunit (Bacillus subtilis (strain 168)), P80244; purified B. subtilis ClpP, FRET peptide cleavage, 20 min; Potency, µM (top dose mostly 57.5 µM); 340,000 compounds, 1.9% hits; active = well fitted falling curve with a large enough effect; inconclusive = small, poorly fitted or top-dose-only effect; inactive = no such curve, though single readings can be large or run the other way; note: the source files actives as falling curves though it sought activators and does not explain the sign; nearly all actives have a fitted effect of over 65% in size
Target sequence (P80244 whole entry, looked up): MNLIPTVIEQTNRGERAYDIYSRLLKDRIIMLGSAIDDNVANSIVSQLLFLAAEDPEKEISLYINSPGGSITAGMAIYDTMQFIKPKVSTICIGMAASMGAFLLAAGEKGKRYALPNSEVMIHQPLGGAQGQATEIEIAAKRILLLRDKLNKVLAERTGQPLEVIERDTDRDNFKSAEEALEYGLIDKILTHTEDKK
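ClpP 10 microg/mL final, pH 8 Tris/KCl buffer with BSA, glycerol, Tween-20; compound pinned in; FRET-FV substrate; RT 20 min; Ex320/Em430; ΔFRET vs ADEP 5.8 microM, DMSO, no enzyme.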
uPA generation: inhibitors of cell surface uPA generation | Potency, µM (doses to about 38.3 µM), most hits filed as inhibitors | AID 540303 | 330,000 compounds, 0.31% hits | cell surface uPA generation assay, qHTS; active = well fitted inhibition curve with a large enough effect; inconclusive = small, poorly fitted or top-dose-only effect; inactive = no such curve, though single readings can be large or run the other way; tested in mouse RAW 264.7 cells; note: nearly all actives have a fitted effect of over 55% in size
A number is an active result; - = inactive; ? = inconclusive; . = no result shown; ! = repeats disagree. Unless noted, calls come from the whole dose curve; as a rule, active = well fitted curve in the direction sought with a large enough effect; inconclusive = small, poorly fitted or top-dose-only effect, or another doubt; inactive = no such curve, though single readings can be large; an effect the other way counts as inactive or inconclusive.

SMILES | TCR act | Sfp inh | ClpP mod | uPA generation
CCN(c1ccccc1)S(=O)(=O)c1nnc(NC(=O)COc2ccc(OC)cc2)s1 | . | . | - | .
N#CC1=C(N)SC(N)=C(C#N)C1Cc1ccccc1 | - | ? | - | -
Cc1ccc(OCCOCCn2ccnc2)c(Br)c1 | - | 79µM | - | -
CCOC(=O)c1[nH]c(C)c(C(=O)NC(CC)Cc2ccccc2)c1C (stereo not drawn) | . | . | - | .
CC(C)[C@@H](CO)NS(=O)(=O)c1ccc(Br)cc1F | - | . | - | -
CC1(C)c2ccccc2-n2c1cc1oc(=O)cc(O)c1c2=O | - | 89.1µM | . | -
COC1=CC(=O)C(OC)=C(OC)C1=O | - | . | - | -
COc1cc(NC(=O)CN2CCN(S(=O)(=O)c3ccc(C(C)C)cc3)CC2)cc(OC)c1 | - | - | - | -
COc1ccc(OCCC(=O)OCC(=O)NC(=O)NC2CCCCC2)cc1 | - | - | 20µM | -
CCOc1ccc(-n2nc(CO)c(C(=O)NCCCc3ccccc3)n2)cc1 | . | . | 12.6µM | .
CCC(=O)NCCNc1nc2cc(C)c(C)cc2cc1C#N | - | - | 13µM | -
O=C(N/N=C/c1ccccn1)c1cc(C2CC2)[nH]n1 | - | - | . | -
O=C(/C=C/c1ccc([N+](=O)[O-])s1)N1CCCCC1 | . | - | . | -
CC(C)CC(=O)N(Cc1ccccc1)S(=O)(=O)c1ccc2c(c1)oc(=O)n2C | . | . | - | .
CCc1ccc(/C=N/NC(=O)c2cc(C)on2)s1 | - | - | 2.8µM | -
Cc1ccc2nc(CSc3nnc(NC(=O)COc4ccccc4F)s3)cc(=O)n2c1 | . | . | - | .
CC1CCCCN1C(=S)Nc1ccc2nc3n(c(=O)c2c1)CCCCC3 (stereo not drawn) | - | - | 28µM | -
CC(C)[C@H](NC(=O)OCc1ccccc1)C(=O)OCC(=O)NCCc1ccccc1 | - | - | - | -
COc1cc2c(cc1OC)CN(C(=O)CSc1ccccc1C)CC2 | - | . | 22.4µM | -
O=C(CSC1=Nc2ccccc2C2=NC(CC(=O)NC3CCCCC3)C(=O)N12)Nc1ccc(F)cc1 (stereo not drawn) | . | . | 14µM | .
CCCCc1nc(N2CCOCC2)c(C#N)c2c1CCCC2 | - | - | 25.1µM | -
CCOC(=O)NC(N(O)c1cccc(Cl)c1)C(Cl)(Cl)Cl (stereo not drawn) | - | 11.2µM | . | -
CC(C)CCNC(=O)CN(Cc1ccccc1)C(=O)CCC(=O)Nc1ccccn1 | - | - | . | -
O=C(NC1CCC(O)CC1)c1ccc(Br)o1 (stereo not drawn) | - | . | - | -
O=C(NCc1ccco1)c1cnccn1 | - | 40µM | - | -
SMILES | TCR act | Sfp inh | ClpP mod | uPA generation
CC1=C(C(=O)O)N2C(=O)C(NC(=O)C(N)c3ccc(O)cc3)C2SC1 (stereo not drawn) | . | - | . | .
CC(=O)N1C(=O)/C(=C2\SC(=S)N(NS(=O)(=O)c3ccc(C)cc3)C2=O)c2ccccc21 | - | 44.7µM | - | -
C=CC1=C2C=C(C3CC3)N(Cc3ccccc3)C=C2C(=O)C(C)(OC(=O)c2ccco2)C1=O (stereo not drawn) | . | - | . | .
Brc1ccc(-c2cnc(-c3cccs3)o2)cc1 | - | - | 31.6µM | -
Cc1oc(C)c2c(=O)cc(-c3ccc4c(c3)OCO4)cc(OC(=O)c3ccccc3Br)c12 | . | . | - | .
Cc1ccc(OC(C)C(=O)Nc2ccccc2C(=O)NCc2cccnc2)cc1C (stereo not drawn) | - | - | - | -
COc1ccc(C(=O)NCc2c(C)oc(C)c2C(=O)O)cc1 | . | - | 16µM | -
Cc1ccc(-c2nn(-c3cccc(F)c3)cc2CNCc2cccnc2)o1 | - | - | - | -
COC(=O)c1ccccc1NC(=O)c1ccc(COc2cc(C)cc(C)c2)o1 | - | ? | 20µM! | -
CC(C)(C)N(CC#CCC(O)(c1ccccc1)c1ccccc1)CCO | - | 39.8µM | - | -
N#Cc1ccc(/C=C2\C=Cc3ccccc32)cc1 | . | . | - | .
Cc1cc(C(=O)N/N=C/c2ccc([N+](=O)[O-])cc2)c2ccccc2n1 | - | - | - | 2.8µM
O=C(CSc1nnc(CCCN2C(=O)c3cccc4cccc(c34)C2=O)n1-c1ccccc1)NCCCO | - | - | ? | -
O=c1cc(-c2ccccc2)n2c(SCc3ccc(F)cc3)nnc2[nH]1 | . | . | - | .
Cc1ccc(CNC(=O)C2CCCN(c3nc4ccccc4n4cccc34)C2)cc1 (stereo not drawn) | . | . | 22µM | .
Cc1ccc(-n2c(N)c(C(N)=O)sc2=S)c(C)c1 | - | 20µM | - | -
C1CCCCCC(=NNc2nn[nH]n2)CCCCC1 | - | 40µM | . | -
Cc1ccc(CNC(=O)CSCc2ccccc2C)cc1 | . | . | - | .
CCCN(C(=O)C1CCN(S(=O)(=O)c2ccc(OC)c(OC)c2)CC1)C1CCS(=O)(=O)C1 (stereo not drawn) | - | . | 14µM | -
COc1ccc(/C(C)=N/Nc2nc3ccccc3nc2C)cc1 | - | 25µM | . | -
S=C(Nc1ccc2nc(-c3ccccn3)c(-c3ccccn3)nc2c1)N1CCCCC1 | - | - | . | -
O=C(CSc1ccccn1)N1CCN(c2ccccc2)CC1 | - | - | - | .
Cc1cc(C(=O)N/N=C/c2cc([N+](=O)[O-])ccc2O)c2ccccc2n1 | - | - | - | -
COc1ccccc1NC(=O)/C=C\c1ccco1 | - | 56µM | - | -
Cn1c(=S)n(C)c2ccccc21 | - | - | - | -
SMILES | TCR act | Sfp inh | ClpP mod | uPA generation
CCOc1ccc(-c2nnc(-c3ccncc3)o2)cc1 | - | - | ? | -
O=C(CSc1nc(O)cc(=O)[nH]1)C1CC1 | - | 71µM | - | -
COc1ccc(CC(=O)N2CCN(c3ccccn3)CC2)cc1 | - | - | 20µM | -
CCOc1cc2[nH]c(=O)n(CCC(=O)N3CCN(c4cccc(Cl)c4)CC3)c(=O)c2cc1OCC | . | . | - | .
COCCn1c(SCC(=O)Nc2ccc(NC(=O)c3ccco3)c(OC)c2)nc2ccccc2c1=O | - | - | - | -
CN(C)c1ccc(/C=C/c2cc(N(C)C)nc3ccccc23)cc1 | . | . | - | .
O=C(CCCCC(=O)NNC(=O)COc1ccccc1)NNC(=O)COc1ccccc1 | - | - | - | -
O=C(Cn1c(=O)[nH]c2ccccc2c1=O)N1CCN(c2cccc(Cl)c2)CC1 | . | - | 32µM | -
Cn1nnc(NC(=S)NC(=O)c2cccc3c(Br)cccc23)n1 | - | ? | - | -
O=C(N/N=C/c1sc(N2CCCCC2)nc1-c1cccs1)C1CC1 | - | 56µM | - | -
COC(=O)c1ccc(/C=N/NC(=O)c2ccccc2Cl)cc1 | - | - | - | -
